The record followed here is article PMC4336329 (PLoS ONE, 2015).

The structures appear in SMILES notation. Hit rate of the full screen: of about 310,000 compounds, about 14,000 (4.5%) showed an effect of 50% or more. Effects have a minus sign here. The sample as a whole holds a higher share of strong results than the screen did.
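Further: peak tail current of the secondary pulse compared with the same well before compound.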

For the test, the target named is human ether-à-go-go-related gene (hERG) potassium channel (human, UniProt Q12809). The test can be described thus: primary screen, population patch clamp on CHO cells stably expressing hERG; higher = less effect of the substance.
Chain of human ether-à-go-go-related gene (hERG) potassium channel (Q12809 whole entry, looked up): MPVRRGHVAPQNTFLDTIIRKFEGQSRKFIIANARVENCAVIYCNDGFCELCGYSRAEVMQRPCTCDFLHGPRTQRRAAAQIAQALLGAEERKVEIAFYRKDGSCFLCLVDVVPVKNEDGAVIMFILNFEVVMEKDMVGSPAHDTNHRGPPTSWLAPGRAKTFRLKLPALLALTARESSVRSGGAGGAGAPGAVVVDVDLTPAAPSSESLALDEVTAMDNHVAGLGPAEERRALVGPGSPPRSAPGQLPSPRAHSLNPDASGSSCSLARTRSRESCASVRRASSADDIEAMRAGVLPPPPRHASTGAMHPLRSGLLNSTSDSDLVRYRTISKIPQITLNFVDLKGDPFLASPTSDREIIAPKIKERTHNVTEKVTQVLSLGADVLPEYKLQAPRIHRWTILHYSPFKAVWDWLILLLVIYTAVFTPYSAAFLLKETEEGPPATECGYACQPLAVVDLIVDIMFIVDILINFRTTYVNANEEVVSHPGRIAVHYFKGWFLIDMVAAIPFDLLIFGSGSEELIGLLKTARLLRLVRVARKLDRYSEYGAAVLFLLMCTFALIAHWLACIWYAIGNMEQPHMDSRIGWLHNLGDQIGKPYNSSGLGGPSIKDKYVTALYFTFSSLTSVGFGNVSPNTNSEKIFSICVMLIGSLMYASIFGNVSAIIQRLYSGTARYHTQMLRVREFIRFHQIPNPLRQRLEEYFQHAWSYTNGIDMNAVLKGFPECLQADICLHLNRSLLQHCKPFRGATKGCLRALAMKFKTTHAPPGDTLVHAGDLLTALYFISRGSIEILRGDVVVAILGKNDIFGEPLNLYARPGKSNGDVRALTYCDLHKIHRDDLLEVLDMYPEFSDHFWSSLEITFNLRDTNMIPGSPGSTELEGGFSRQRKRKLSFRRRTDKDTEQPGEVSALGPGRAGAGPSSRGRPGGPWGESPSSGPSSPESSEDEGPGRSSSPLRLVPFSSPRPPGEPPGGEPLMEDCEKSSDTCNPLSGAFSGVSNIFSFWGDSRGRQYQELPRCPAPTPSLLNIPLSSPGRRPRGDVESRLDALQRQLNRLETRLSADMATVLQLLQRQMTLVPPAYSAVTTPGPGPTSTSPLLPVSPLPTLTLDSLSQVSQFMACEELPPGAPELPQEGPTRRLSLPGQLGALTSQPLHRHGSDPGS
`COc1ccc(Cl)cc1NC(=O)CN1CCCC1.Cl`: the “hERG current change (%, negative = inhibition) at 10uM” value is 5.1%. Consider `CCc1cc(=O)oc2cc(C)cc(OCC(=O)NC3CCN(Cc4ccccc4)CC3)c12`, for which the “hERG current change (%, negative = inhibition) at 10uM” value was -36%. Turning to `COc1ccc(-c2csc(N3CCN(c4cc5c(cc4Cl)nc(-c4ccncc4)n5CCOCCO)CC3)n2)cc1`, the “hERG current change (%, negative = inhibition) at 10uM” value came out at 12.6%. For the molecule `COc1ccc(C(=O)NCC(=O)OCC(=O)c2ccc(Cl)cc2)cc1OC`, the “hERG current change (%, negative = inhibition) at 10uM” value is -58.6%. With `N/C(=N\OC(=O)Cc1ccc([N+](=O)[O-])cc1)c1ccc([N+](=O)[O-])cc1`, the “hERG current change (%, negative = inhibition) at 10uM” value is recorded as -24.4%. `Cc1cccc(CCNC(=O)Cn2ncc3c([nH]c4ccccc43)c2=O)c1`: the “hERG current change (%, negative = inhibition) at 10uM” value is 14.2%. As for `O=C(NCCc1ccccc1)c1ccc2c(c1)OCCCO2`, the “hERG current change (%, negative = inhibition) at 10uM” value is 17.4%. Regarding `O=C(Nc1ccc(Cl)cc1)N(CCCN1CCOCC1)Cc1cccs1`, the “hERG current change (%, negative = inhibition) at 10uM” value is -70.7%. Consider `CCOC(=O)c1c(CN2CCN(CCO)CC2)n(C)c2cc(Br)c(OC)cc12`, for which the “hERG current change (%, negative = inhibition) at 10uM” value was determined as -11.3%.

Turning to `O=[N+]([O-])c1ccc(N2CCN(c3ccc(F)cc3)CC2)cc1`, the “hERG current change (%, negative = inhibition) at 10uM” value is -17.9%. For `Br.CC1CCN(Cc2nnnn2-c2cccc([N+](=O)[O-])c2)CC1` the value was -10.8%; for `O=C(Nc1ccc(F)cc1F)N1CCCN(c2ccc(C(F)(F)F)cn2)CC1`, -12.4%; for `C/C(N)=C(/C#N)C(=O)COC(=O)c1cccc2ccccc12`, -8.17%. As to `CC(C)CCn1c(CN2CCN(Cc3ccccc3)CC2)nc2c1c(=O)[nH]c(=O)n2C`, the “hERG current change (%, negative = inhibition) at 10uM” value is reported as -17.6%. For `CCCOc1ccc(C(=O)CCC(=O)OCC(=O)Nc2ccc(Oc3ccccc3)cc2)cc1`, the “hERG current change (%, negative = inhibition) at 10uM” value is on record as -13.3%. For `CCCC(=O)N1CCN(c2ccc([N+](=O)[O-])cc2Cl)CC1` the value was -52.2%.

As for `Cc1cc(=O)oc2c3c(cc(OCC(=O)NCC(=O)O)c12)OC(C)(C)CC3`, the “hERG current change (%, negative = inhibition) at 10uM” value is recorded as 19%. The value for `CCOC(=O)N1CCN(C(=O)CCc2c(C)nc3nc(C)nn3c2C)CC1` was -22%; that for `CCn1cc2nc(SCC(=O)Nc3ccc(F)cc3F)n(Cc3ccccc3)c(=O)c2n1` was -40%. As for `COc1ccc(NC(=O)CN2CCN(c3ccc(C)cc3C)CC2)cc1`, the “hERG current change (%, negative = inhibition) at 10uM” value was -60.7%. Turning to `Cc1cc(C)c(Nc2cc(S(=O)(=O)[O-])c(N)c3c2C(=O)c2ccccc2C3=O)c(C)c1.[Na+]`, the “hERG current change (%, negative = inhibition) at 10uM” value is 12%. The value for `COc1ccc(N2CCN(C(CNC(=O)Oc3ccccc3)c3cccnc3)CC2)cc1` (stereo not shown) was -27.5%; that for `COc1ccc(C2CC(c3ccc(Br)cc3)=NN2C(=O)CCC(=O)O)cc1OC` (stereo not shown) was 9.97%; that for `CCCNc1c(NS(=O)(=O)c2ccc(C)cc2C)c(=O)oc2ccccc12` was -52.2%. Regarding `COc1ccc(-c2oc3ncnc(NCCCO)c3c2-c2ccc(OC)cc2)cc1`, the “hERG current change (%, negative = inhibition) at 10uM” value was 4.27%. With `CCOc1ccccc1N1C(=O)NC(=O)/C(=C/c2ccc3c4c(cccc24)CC3)C1=O`, the “hERG current change (%, negative = inhibition) at 10uM” value is listed as 2.74%.

For `OCCN1CCN(c2ncnc3scc(-c4ccc(F)cc4)c23)CC1`, the “hERG current change (%, negative = inhibition) at 10uM” value is given as -22.1%. Turning to `O=C(CCS(=O)(=O)c1ccc(Cl)cc1)N1CCN(c2ccc(F)cc2)CC1`, the “hERG current change (%, negative = inhibition) at 10uM” value is given as -76.1%. With `COc1ccc(CC(=O)OCCN(C)C)cc1.Cl`, the “hERG current change (%, negative = inhibition) at 10uM” value is listed as 11.8%. For `O=C(NCCCc1ccncc1)C1CCC(=O)N(CCc2cccc(F)c2)C1` (stereo not shown) the value was -51.8%. Take `CC(C)OCCCn1c(SC(C)C(=O)NCC2CCCO2)nc2cc(Cl)ccc2c1=O` (stereo not shown): the “hERG current change (%, negative = inhibition) at 10uM” value is recorded as -20.6%. The value for `COC(=O)/C(=C/c1ccc(F)cc1)NC(C)=O` was -0.211%; that for `Cc1ccc(C)c(OCCC(=O)OCC(=O)N2CCN(S(=O)(=O)c3ccc(Cl)cc3)CC2)c1` was -29.8%; that for `COc1ccc(-n2c(SCC(=O)NNC(=O)c3ccccc3C)nnc2-c2ccncc2)cc1` was -7.21%. For the molecule `Cc1ccc(C)c(NC(=O)COc2cccc3c2CCN(Cc2ccccc2)C3=O)c1`, the “hERG current change (%, negative = inhibition) at 10uM” value is -10.1%. Turning to `CC(=O)N1CCc2c(sc(NC(=O)C3CCN(S(=O)(=O)c4cccs4)CC3)c2C(N)=O)C1`, the “hERG current change (%, negative = inhibition) at 10uM” value is -29.4%. As for `O=C(/C=C/c1ccc2c(c1)OCO2)c1c(O)n(CCc2ccccc2)c(=O)[nH]c1=O`, the “hERG current change (%, negative = inhibition) at 10uM” value is given as 1.79%.

In the case of `O=C(NCCc1c[nH]c2ccccc12)C1Cc2ccccc2CN1C(=O)c1ccco1` (stereo not shown), the “hERG current change (%, negative = inhibition) at 10uM” value was -71.6%. For the molecule `Cn1c(-c2ccc3c(c2)OCO3)cnc1NC(=O)CCC(=O)NCCc1ccccc1`, the “hERG current change (%, negative = inhibition) at 10uM” value is -6.98%.

As for `Cc1cccn2c(=O)c3cc(S(=O)(=O)c4ccc(Br)cc4)c(=N)n(C4CCCCC4)c3nc12`, the “hERG current change (%, negative = inhibition) at 10uM” value worked out at 18.6%.

As for `COc1cccc(OCCOCCNCCO)c1`, the “hERG current change (%, negative = inhibition) at 10uM” value was -6.7%. For `Cc1cccc(NS(=O)(=O)c2cc3c4c(c2)CCC(=O)N4CCC3)c1` the value was -21.6%; for `CC(C)N(C(=O)Cn1c(SCC(=O)Nc2nccs2)nc2ccccc21)C(C)C`, 12.6%.
